DAX1 inh-1 = DAX1 (NR0B1) inhibitors, primary screen, cell-based, HEK293, Gal4-DAX1, luciferase luminescence. Nuclear receptor subfamily 0 group B member 1 (Homo sapiens), P51843. HEK293 Gal4-DAX1 luciferase reporter. inhibition, % at 6.75 µM. 0.99% of 340,000 active. AID 504766, 2011;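 active = inhibition above the mean over all tested compounds plus 3 SD, cut at about 4.2% in these data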;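 note: inhibition shows as a rise in luminescence from relieved DAX1 repression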
Target sequence (P51843 207-470 limits assumed): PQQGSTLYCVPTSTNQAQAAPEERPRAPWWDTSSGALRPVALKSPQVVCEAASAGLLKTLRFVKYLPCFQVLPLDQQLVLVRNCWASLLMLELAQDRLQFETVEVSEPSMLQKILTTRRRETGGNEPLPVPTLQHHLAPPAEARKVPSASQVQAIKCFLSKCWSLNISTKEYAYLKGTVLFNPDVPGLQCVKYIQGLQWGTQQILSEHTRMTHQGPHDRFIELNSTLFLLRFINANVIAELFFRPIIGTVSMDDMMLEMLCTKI
ssDAF-12 act = S. stercoralis DAF-12 nuclear receptor activators, primary screen, cell-based, luminescence, HEK293, GRIP1 co-expression, lit1-tk-luc; HEK293 ssDAF-12/GRIP1 lit1-tk-luc reporter; % of 3 µM dafachronic acid response; activation, % at 6.8 µM; 1% of 370,000 active;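 active = activation above the mean over all tested compounds plus 3 SD, cut at about 0.9% in these data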
DAX1 inh-2 = DAX1 (NR0B1) inhibitors on StAR promoter, primary screen, cell-based, luminescence, SF-1 (NR5A1), full-length DAX-1; 1.1% of 370,000 active; inhibition, % at 6.8 µM; HEK293T StAR-luciferase reporter, SF-1/DAX-1 repression relief;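 active = inhibition above the mean over all tested compounds plus 3 SD, cut at about 3.6% in these data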;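 note: higher inhibition means more luminescence from relief of DAX-1 repression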
hgDAF12 agonist = H. glycines DAF-12 receptor agonists, primary screen, cell-based, luminescence, HEK293, GAL4 fusion, UAS-luciferase | HEK293 GAL4-hgDAF12 UAS-luciferase reporter, agonist luminescence; normalized to butyrate control | activation, % at 6.8 µM | 1.8% of 370,000 active;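 active = activation above a cutoff set at the mean of all screened compounds plus 3 SD, cut at about 10% in these data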
hcDAF-12 act = H. contortus DAF-12 nuclear receptor activators, primary screen, cell-based, luminescence, HEK293, lit1-tk-luc reporter; HEK293 hcDAF-12 lit1-tk-luc reporter; 0% DMSO, 100% Δ7-dafachronic acid; activation, % at 6.8 µM; 1.4% of 370,000 active; AID 652067, 2013;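 active = activation above the mean of all tested compounds plus 3 SD, cut at about 5.5% in these data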
Hits are given with their value; 0 = inactive; - = no result given. Only some compounds are listed: those with a hit (about 4.1% of all), similar ones and a draw of the others.

SMILES	DAX1 inh-1	ssDAF-12 act	DAX1 inh-2	hgDAF12 agonist	hcDAF-12 act
COc1cc(C(=O)N2CCCCC2c2cc(C(=O)NCc3cccnc3)no2)cc(OC)c1C (centres undefined)	-	0	0	0	0
COc1ccc2c(c1)N=C(c1[nH]c3ccccc3c1CCN1C(=O)c3ccccc3C1=O)[C@]2(O)CCN1C(=O)c2ccccc2C1=O	-	0	-	0	0
CC1CCc2nn(CC(=O)N3CCc4ccccc43)cc2C1 (centres undefined)	4.6	0	0	0	0
O=C(/C=C/NNC(=O)c1ccccc1)c1ccc([N+](=O)[O-])cc1	4.4	0	0	0	0
Cc1ccc2nc(-c3ccccc3)c(Cc3ccsc3)n2c1	-	2.1	0	0	0
CC(C)(C)n1ncc2c(=O)n(CC(=O)NCCc3ccccc3)cnc21	0	0	0	0	0
CCOC1=C/C(=C/c2c(N)n3nc(-c4ccccc4)sc3nc2=O)C=CC1=O	-	0	0	0	0
Cc1cccc(Cn2cc(CN3CC(N(C)CCOC(=O)c4cc(C)cc(C)c4)CS3(=O)=O)nn2)c1 (centres undefined)	-	0	0	0	0
COC(=O)c1ccc(OC)c(OC2CCCC2)c1	6.3	0	0	0	0
CCN1CCN(c2oc(-c3ccccc3C)nc2S(=O)(=O)c2ccccc2)CC1	0	0	0	0	0
Cc1cc(C)c(NC(=O)COc2nncc3ccccc23)c(C)c1	0	1.6	0	0	0
COc1ccc(C(=O)NCCS(=O)(=O)N2CCCC2)cc1	0	0	0	0	6.1
COc1cc(/C=C2\Oc3cc(O)ccc3C2=O)ccc1O	7.4	0	4.3	0	0
CCOC(=O)/C(C#N)=C/Nc1ccccc1OC	0	0	0	13	0
COc1ccc(-c2cn(-c3cccc(C)c3)c(=O)[nH]2)cc1OC	0	0	0	0	0
Cc1ccc(C(=O)N2CCC(Oc3cccnc3)CC2)cc1	-	0	0	0	0
Cc1cccc(NC(=S)NNC(=O)c2csc3c2CCCC3)c1	0	0	0	11	0
O=C(NC(=S)Nc1ccc([N+](=O)[O-])cc1O)C1CCCCC1	0	0	0	0	0
CC1CCN(C(=O)COc2ccc3ccccc3c2Br)CC1	0	0	4.2	0	0
Cc1cc(C(=O)N/N=C/c2ccc([N+](=O)[O-])cc2)c(C)o1	0	0	0	11	0
O=C(O)C(Cc1ccccc1)N1C(=O)c2cccc3cccc(c23)C1=O (centres undefined)	0	1.7	0	0	0
COc1ccc2[nH]c(C(O)(Cc3cccnc3)Cc3cccnc3)cc2c1	0	0	0	0	0
CCOc1ccc(C(C(=O)NC2CCCC2)N(C(=O)c2snc(C(N)=O)c2N)c2cccc(O)c2)cc1 (centres undefined)	0	0	0	0	0
CCOc1ccc(NC(=O)NCc2ccc3c(c2)OCO3)cc1	0	0	0	0	0
Cc1ccc(S(=O)(=O)Nc2nc(C)cc(NCCN)n2)cc1	4.7	0	0	0	0
SMILES	DAX1 inh-1	ssDAF-12 act	DAX1 inh-2	hgDAF12 agonist	hcDAF-12 act
CC(C)CC(=O)N1CCC(C(=O)NCC2COc3ccccc3O2)CC1 (centres undefined)	-	0	0	0	0
Cc1cc(N/C=C/C(=O)c2ccc(Br)cc2)no1	0	0	0	0	0
CCN1CCN(c2nc(-c3cccnc3)nc3ccccc23)CC1	0	0	0	0	5.7
CC(=O)Nc1cccc(/C(C)=N/NC(=O)c2cc(-c3ccncc3)nc3ccccc23)c1	0	0	0	0	0
CCCC(=O)N/C(N)=N/c1nc2ccccc2o1	0	0	0	0	0
O=C(NCCN1CCOCC1)/C(=C/c1ccccc1)NC(=O)c1ccccc1	0	0	0	0	0
Cc1cc(/C=C2/C(=O)NN(c3ccccc3)C2=O)c(C)n1-c1ccc(O)cc1	0	0	0	0	0
COC(CNC(=O)c1ccc2nc3ccccc3c(=O)n2c1)OC	0	0	0	0	5.7
Cc1oncc1-c1csc(-c2ccccc2)n1	5.3	0	0	0	0
CCCCCn1nnc2c(=O)oc3ccccc3c21	0	1.1	0	0	0
CCCCN(C)CCCNC(=O)Cn1cc2c(n1)-c1c(oc(C(=O)N3CCCC3)c1C)CC2	0	0	0	0	0
Cc1cc(N2CCN(C(=O)OC(C)(C)C)C[C@@H]2C)ccc1N1CCS(=O)(=O)CC1	-	0	0	0	0
Oc1c(C=Nc2ccc(Cl)cn2)sc2ccccc12	0	0	0	0	0
O=C(NCCc1ccc(F)cc1)c1cc2ccccc2oc1=O	4.3	0	0	0	0
COc1ccc(OC)c(N(CC(=O)N2CCCC2)S(C)(=O)=O)c1	4.5	0	0	0	0
Fc1ccccc1-c1n[nH]c(=S)n1N=Cc1ccc(-c2ccccc2)cc1	-	0	0	0	0
CSc1nsc(SCC(=O)Nc2ccccc2C(=O)O)n1	0	1.1	0	0	0
CCc1ccc(C(=O)CN2C(=O)NC3(CCCCCC3)C2=O)cc1	0	0	4.5	0	0
O=C1NC[C@H](CCCCN2C[C@H](Cc3ccc(O)cc3)N(CCc3ccccc3)C(=O)C2=O)N(CCc2ccc(O)cc2)C1=O	-	0	0	0	0
COc1ccc(O)cc1	4.5	0	0	0	0
COc1ccc(-c2nc3c4ccccc4ccn3c2Cc2ccc(C)cc2)cc1OC	-	0	0	0	6.3
O=P(c1ccccc1)(c1ccccc1)C(O)c1ccccn1 (centres undefined)	-	1.2	0	0	0
O=C(C[C@H]1CC[C@@H]2[C@H](COC[C@H](O)CN2Cc2cccc(F)c2)O1)NCc1cccc(F)c1	-	0	0	0	0
Cc1ccc(NC(=O)c2cnccn2)cc1C	4.6	0	0	11.4	0
COC(=O)c1cc(-c2ccc3ccccc3c2)c(=O)n2c1CCC2	-	0	0	0	0
SMILES	DAX1 inh-1	ssDAF-12 act	DAX1 inh-2	hgDAF12 agonist	hcDAF-12 act
CCOC(=O)N(C)[C@H]1C[C@H]2c3[nH]c4c(-c5ccc6c(c5)OCO6)cccc4c3CCN2C(=O)[C@H]1[C@H](C)O	-	0	0	0	0
O=c1cc(-c2cccc(Cl)c2)oc2cccc(O)c12	0	0	0	0	0
Cc1nc2ccc(S(=O)(=O)CCC(=O)NCc3ccc(Cl)cc3)cc2s1	-	0	0	0	0
O=C(Nc1nnc(CC(c2ccccc2)c2ccccc2)s1)c1ccco1	4.5	0	0	0	0
O=C(NCCNc1ccccc1[N+](=O)[O-])c1cc(F)c(F)cc1Cl	0	0	0	0	0
C#CCOC(=O)C[N+](C)(C)C/C=C/c1ccccc1	0	0	0	0	0
O=C(Nc1ccnn1C1CCN(C2CCCC2)CC1)c1ccccc1	0	0	0	0	0
CC1=C(C(=O)Nc2ccccn2)C(c2ccc(N(C)C)cc2)n2ncnc2N1 (centres undefined)	0	0	0	11	0
CC(C)C[C@H]1COc2cc(F)ccc2S(=O)(=O)N1C	-	0	0	0	0

Source: PubChem BioAssay
